Common to all, as to assay: DAPPL (digital affinity profiling via proximity ligation, sequencing); 10 mM Tris-HCl pH 7.5, 50 mM NaCl, 1 mM DTT, 4% glycerol, room temperature, 30 min; GST-TFs on glutathione beads, 16-mer random dsDNA library, 0.1% formaldehyde crosslink after washing; high values mean tight binding
In assay [1] the target is T1, FEV (Homo sapiens, UniProt Q99581 1-238).
T1 sequence: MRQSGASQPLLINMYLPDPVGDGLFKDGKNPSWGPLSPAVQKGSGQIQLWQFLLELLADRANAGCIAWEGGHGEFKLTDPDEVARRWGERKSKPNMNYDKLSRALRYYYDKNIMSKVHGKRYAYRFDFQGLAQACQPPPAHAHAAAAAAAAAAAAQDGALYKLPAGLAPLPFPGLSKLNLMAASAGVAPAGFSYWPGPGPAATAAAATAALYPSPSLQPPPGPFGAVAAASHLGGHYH
Conditions: protein: recombinant; tags: N-terminal GST; dsDNA, one strand shown. In outline:
(§1)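 Binding signal is given per hexamer as its read frequency for a factor divided by its frequency in the tag-only sample. GST-fused human transcription factors were expressed in yeast, captured on glutathione beads, barcoded with DNA and pooled with that sample, then incubated with 200 nmole of a 16-mer random double-stranded DNA library in Tris/NaCl/DTT/glycerol buffer for 30 min at room temperature. The pools were then washed, crosslinked, proximity-ligated, amplified by PCR and sequenced on an Illumina NextSeq500.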

The target of assay [2] is ETV5 (Homo sapiens, UniProt P41161 1-510). To be noted: protein: recombinant; tags: N-terminal GST; dsDNA, one strand shown. In outline:
as §1

Assay [3] addresses HSF1 (Homo sapiens, UniProt Q00613 1-529). Conditions: protein: recombinant; tags: N-terminal GST; chain copies: 3; dsDNA, one strand shown. In outline: as §1
In assay [4] the target is T2, SPIC (Homo sapiens, UniProt Q8N5J4 1-248).
T2 sequence: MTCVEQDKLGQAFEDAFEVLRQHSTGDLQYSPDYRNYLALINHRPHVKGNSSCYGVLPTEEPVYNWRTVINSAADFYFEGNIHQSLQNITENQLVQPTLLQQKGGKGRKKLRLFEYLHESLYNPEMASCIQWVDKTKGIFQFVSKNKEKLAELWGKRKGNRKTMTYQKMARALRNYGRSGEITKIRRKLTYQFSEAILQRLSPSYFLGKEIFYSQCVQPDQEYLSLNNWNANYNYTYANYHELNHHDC
To be noted: protein: recombinant; tags: N-terminal GST; dsDNA, one strand shown. In outline:
as §1

Assay [5] concerns the target ELF4 (Homo sapiens, UniProt Q99607 1-663). To be noted: protein: recombinant; tags: N-terminal GST; dsDNA, one strand shown. In outline:
as §1

For assay [6], the target named is T3, ELK4 (Homo sapiens, UniProt P28324-2 1-405).
T3 sequence: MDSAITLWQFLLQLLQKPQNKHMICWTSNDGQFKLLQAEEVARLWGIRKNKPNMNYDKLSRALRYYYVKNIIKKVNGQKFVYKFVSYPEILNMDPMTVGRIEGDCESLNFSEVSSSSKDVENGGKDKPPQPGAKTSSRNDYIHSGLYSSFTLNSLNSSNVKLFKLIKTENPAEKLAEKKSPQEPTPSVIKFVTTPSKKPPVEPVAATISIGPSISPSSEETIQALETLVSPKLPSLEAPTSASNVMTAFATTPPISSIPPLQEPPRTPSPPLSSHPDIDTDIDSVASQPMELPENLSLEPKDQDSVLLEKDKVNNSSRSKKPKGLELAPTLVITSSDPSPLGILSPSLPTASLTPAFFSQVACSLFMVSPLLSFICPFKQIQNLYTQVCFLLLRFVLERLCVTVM
Conditions: protein: recombinant; tags: N-terminal GST; dsDNA, one strand shown. In outline:
as §1

For assay [7], the target named is T4, ETV2 (Homo sapiens, UniProt O00321 1-342).
T4 sequence: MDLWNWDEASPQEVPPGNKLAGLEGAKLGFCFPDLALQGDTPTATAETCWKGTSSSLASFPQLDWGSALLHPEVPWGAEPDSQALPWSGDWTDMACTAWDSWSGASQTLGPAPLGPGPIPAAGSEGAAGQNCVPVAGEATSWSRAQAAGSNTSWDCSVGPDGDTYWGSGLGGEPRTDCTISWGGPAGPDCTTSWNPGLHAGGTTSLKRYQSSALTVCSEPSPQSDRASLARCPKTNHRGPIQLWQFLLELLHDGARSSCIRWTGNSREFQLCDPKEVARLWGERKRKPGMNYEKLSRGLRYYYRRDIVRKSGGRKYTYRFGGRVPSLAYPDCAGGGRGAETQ
Conditions: protein: recombinant; tags: N-terminal GST; dsDNA, one strand shown. In outline:
as §1

For assay [8], the target named is T5, ELF3 (Homo sapiens, UniProt P78545 1-371).
T5 sequence: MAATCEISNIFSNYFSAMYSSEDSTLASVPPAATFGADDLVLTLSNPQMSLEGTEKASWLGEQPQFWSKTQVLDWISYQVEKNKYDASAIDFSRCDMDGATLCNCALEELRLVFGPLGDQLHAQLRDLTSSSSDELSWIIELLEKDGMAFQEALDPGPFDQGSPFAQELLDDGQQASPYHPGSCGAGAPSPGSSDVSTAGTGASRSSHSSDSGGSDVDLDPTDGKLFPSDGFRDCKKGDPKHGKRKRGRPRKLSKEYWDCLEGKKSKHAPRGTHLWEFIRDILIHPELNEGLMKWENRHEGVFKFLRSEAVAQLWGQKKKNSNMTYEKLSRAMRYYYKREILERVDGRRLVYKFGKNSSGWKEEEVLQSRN
Conditions: protein: recombinant; tags: N-terminal GST; dsDNA, one strand shown. In outline: as §1

Assay [9] deals with CRX (Homo sapiens, UniProt O43186 1-299). To be noted: protein: recombinant; tags: N-terminal GST; dsDNA, one strand shown. In outline: as §1
CRX, sequence (O43186 whole entry): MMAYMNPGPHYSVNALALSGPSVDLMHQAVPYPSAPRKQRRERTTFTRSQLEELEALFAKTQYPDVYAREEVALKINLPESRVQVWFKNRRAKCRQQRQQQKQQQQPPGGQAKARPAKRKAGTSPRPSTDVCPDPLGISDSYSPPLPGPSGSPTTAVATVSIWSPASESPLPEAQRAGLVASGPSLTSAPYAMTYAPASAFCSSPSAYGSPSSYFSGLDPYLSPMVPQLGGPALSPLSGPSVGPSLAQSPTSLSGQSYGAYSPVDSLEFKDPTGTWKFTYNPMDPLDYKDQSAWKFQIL
Assay [10] has as its target ETV1 (Homo sapiens, UniProt P50549 1-477). Conditions: protein: recombinant; tags: N-terminal GST; dsDNA, one strand shown. In outline: as §1
The target of assay [11] is T6, ERF (Homo sapiens, UniProt P50548 1-548).
T6 sequence: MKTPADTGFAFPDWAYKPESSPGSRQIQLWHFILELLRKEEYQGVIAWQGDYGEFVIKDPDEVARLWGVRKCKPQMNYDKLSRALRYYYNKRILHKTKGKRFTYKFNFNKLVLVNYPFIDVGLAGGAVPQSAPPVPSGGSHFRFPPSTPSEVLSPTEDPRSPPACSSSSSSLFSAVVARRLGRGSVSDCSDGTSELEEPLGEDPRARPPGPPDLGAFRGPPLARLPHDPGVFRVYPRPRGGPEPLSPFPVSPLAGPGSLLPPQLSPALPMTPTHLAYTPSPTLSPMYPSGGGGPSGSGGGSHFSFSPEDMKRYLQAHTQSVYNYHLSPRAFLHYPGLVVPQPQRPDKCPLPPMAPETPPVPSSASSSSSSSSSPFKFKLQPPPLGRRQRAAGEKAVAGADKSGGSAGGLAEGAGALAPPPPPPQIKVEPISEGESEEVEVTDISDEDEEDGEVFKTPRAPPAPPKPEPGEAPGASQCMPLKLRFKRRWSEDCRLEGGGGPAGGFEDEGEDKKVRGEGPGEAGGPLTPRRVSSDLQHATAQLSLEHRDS
To be noted: protein: recombinant; tags: N-terminal GST; dsDNA, one strand shown. In outline:
as §1

Assay [12] deals with T7, ETV3L (Homo sapiens, UniProt Q6ZN32 1-361).
T7 sequence: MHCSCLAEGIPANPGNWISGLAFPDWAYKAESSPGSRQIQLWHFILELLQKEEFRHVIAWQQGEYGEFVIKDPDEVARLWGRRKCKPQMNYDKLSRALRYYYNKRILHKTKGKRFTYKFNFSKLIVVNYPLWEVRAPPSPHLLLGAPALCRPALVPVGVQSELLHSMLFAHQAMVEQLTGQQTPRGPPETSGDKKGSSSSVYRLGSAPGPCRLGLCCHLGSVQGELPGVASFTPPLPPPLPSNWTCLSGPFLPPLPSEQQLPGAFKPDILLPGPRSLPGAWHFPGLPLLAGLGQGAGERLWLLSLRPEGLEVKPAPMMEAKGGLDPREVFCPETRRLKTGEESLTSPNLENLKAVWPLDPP
Conditions: protein: recombinant; tags: N-terminal GST; dsDNA, one strand shown. In outline: as §1

The target of assay [13] is T8, ETS2 (Homo sapiens, UniProt P15036 1-469).
T8 sequence: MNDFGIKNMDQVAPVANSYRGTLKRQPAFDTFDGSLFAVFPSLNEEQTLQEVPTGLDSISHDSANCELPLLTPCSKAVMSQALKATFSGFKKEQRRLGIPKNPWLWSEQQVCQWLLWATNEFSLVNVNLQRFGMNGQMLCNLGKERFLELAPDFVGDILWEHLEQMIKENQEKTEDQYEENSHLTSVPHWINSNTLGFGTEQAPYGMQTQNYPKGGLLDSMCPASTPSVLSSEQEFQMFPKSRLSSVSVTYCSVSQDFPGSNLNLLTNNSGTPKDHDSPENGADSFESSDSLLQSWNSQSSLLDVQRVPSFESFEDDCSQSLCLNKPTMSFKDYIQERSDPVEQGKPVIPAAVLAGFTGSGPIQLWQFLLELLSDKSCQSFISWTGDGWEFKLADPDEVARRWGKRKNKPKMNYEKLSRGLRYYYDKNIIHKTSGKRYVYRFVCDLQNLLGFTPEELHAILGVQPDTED
Conditions: protein: recombinant; tags: N-terminal GST; dsDNA, one strand shown. In outline: as §1

For assay [14], the target named is T9, SPDEF (Homo sapiens, UniProt O95238 1-335).
T9 sequence: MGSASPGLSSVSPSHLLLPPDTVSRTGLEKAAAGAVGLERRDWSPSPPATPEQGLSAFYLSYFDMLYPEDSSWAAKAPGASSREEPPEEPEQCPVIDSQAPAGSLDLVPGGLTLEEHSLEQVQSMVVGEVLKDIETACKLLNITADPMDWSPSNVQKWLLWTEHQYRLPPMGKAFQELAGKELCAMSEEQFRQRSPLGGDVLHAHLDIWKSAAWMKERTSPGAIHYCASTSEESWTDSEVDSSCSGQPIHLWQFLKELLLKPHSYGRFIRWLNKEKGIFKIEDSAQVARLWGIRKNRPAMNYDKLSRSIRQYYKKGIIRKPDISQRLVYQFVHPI
Conditions: protein: recombinant; tags: N-terminal GST; dsDNA, one strand shown. In outline:
as §1

In assay [15] the target is T10, ETV7 (Homo sapiens, UniProt Q9Y603 1-341).
T10 sequence: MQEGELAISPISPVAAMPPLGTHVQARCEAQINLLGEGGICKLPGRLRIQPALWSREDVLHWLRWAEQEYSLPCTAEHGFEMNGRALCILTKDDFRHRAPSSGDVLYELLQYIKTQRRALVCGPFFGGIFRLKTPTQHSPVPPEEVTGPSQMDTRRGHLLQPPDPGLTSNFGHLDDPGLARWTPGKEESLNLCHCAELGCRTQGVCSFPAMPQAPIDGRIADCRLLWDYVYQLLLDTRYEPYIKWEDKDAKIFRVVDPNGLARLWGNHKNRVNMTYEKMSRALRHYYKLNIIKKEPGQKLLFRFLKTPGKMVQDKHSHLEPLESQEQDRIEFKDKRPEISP
Conditions: protein: recombinant; tags: N-terminal GST; dsDNA, one strand shown. In outline: as §1

Assay [16] deals with T11, ELF5 (Homo sapiens, UniProt Q9UKW6-2 1-255).
T11 sequence: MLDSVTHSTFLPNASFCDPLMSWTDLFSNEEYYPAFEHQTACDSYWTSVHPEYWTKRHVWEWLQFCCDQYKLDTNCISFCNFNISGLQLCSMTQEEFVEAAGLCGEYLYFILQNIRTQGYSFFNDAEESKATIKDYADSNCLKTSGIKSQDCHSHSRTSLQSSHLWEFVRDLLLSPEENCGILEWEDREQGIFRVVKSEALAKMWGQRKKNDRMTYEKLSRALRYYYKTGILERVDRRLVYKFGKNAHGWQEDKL
To be noted: protein: recombinant; tags: N-terminal GST; dsDNA, one strand shown. In outline:
as §1

Assay [17] addresses T12, ETV3 (Homo sapiens, UniProt P41162-2 1-143).
T12 sequence: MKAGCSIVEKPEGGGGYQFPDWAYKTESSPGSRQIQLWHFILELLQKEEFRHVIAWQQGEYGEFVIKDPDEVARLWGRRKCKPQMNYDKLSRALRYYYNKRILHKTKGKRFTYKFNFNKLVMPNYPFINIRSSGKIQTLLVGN
To be noted: protein: recombinant; tags: N-terminal GST; dsDNA, one strand shown. In outline:
as §1

Assay [18] has as its target ETV6 (Homo sapiens, UniProt P41212 1-452). Conditions: protein: recombinant; tags: N-terminal GST; dsDNA, one strand shown. In outline:
as §1

Data on 1 sequence can be found in paper PMC7862700, “An all-to-all approach to the identification of sequence-specific readers for epigenetic DNA modifications on cytosine”.

ELF4, sequence (Q99607 whole entry): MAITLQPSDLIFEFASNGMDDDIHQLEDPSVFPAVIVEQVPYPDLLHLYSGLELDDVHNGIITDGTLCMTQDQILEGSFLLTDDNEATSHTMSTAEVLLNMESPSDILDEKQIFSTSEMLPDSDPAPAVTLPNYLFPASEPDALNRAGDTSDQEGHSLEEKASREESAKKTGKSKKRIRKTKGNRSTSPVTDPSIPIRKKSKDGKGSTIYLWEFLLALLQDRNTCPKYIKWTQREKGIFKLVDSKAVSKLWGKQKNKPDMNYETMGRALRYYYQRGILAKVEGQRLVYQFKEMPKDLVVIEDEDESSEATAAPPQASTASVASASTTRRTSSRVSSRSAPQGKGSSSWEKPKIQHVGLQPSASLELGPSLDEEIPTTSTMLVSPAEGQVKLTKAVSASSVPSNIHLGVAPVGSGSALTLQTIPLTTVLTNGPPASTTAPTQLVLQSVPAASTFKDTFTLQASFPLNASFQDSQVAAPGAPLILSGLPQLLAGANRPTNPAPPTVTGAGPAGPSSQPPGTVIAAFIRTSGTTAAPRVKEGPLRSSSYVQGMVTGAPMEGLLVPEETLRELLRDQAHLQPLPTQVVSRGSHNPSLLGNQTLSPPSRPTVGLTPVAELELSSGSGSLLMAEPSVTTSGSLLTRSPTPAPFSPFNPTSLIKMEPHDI
HSF1, sequence (Q00613 whole entry): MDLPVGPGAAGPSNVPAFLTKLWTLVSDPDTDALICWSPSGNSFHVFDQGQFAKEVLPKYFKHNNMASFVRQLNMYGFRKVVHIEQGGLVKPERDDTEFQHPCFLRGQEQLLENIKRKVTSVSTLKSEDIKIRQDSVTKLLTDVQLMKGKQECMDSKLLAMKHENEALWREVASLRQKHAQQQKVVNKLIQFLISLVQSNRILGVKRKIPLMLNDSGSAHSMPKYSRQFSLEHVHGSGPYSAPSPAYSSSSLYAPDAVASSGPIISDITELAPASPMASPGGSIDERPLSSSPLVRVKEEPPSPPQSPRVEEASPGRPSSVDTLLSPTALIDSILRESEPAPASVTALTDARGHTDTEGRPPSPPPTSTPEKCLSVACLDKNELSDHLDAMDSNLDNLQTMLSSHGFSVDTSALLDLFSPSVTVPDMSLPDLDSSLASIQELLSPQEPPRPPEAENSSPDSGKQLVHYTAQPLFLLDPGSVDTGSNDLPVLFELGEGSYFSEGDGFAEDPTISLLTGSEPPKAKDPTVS
ETV5, sequence (P41161 whole entry): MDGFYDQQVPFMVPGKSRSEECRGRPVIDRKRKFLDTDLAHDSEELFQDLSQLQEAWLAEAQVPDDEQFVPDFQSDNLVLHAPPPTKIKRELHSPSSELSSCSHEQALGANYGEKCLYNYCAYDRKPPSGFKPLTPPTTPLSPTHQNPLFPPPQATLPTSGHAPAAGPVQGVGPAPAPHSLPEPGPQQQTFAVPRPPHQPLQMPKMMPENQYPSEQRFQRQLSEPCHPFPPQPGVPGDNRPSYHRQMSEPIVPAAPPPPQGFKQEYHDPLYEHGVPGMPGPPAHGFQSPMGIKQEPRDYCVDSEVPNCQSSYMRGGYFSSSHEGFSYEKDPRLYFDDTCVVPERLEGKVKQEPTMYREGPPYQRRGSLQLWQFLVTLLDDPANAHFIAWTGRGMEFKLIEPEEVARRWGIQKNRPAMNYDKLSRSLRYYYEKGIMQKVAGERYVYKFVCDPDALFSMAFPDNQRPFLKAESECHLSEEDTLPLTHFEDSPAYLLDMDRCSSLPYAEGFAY
ETV6, sequence (P41212 whole entry): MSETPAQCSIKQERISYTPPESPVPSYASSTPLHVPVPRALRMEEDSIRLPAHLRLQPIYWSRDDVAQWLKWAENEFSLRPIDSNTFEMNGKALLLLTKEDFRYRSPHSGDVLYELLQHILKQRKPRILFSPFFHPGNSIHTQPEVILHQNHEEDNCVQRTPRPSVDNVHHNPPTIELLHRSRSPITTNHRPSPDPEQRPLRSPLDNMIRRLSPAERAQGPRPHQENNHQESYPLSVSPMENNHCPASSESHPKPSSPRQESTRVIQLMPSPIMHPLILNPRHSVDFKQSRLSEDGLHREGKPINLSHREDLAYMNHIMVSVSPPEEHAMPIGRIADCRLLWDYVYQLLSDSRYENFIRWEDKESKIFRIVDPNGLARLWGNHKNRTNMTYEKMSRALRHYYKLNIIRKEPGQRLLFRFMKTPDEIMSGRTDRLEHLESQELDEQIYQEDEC
ETV1, sequence (P50549 whole entry): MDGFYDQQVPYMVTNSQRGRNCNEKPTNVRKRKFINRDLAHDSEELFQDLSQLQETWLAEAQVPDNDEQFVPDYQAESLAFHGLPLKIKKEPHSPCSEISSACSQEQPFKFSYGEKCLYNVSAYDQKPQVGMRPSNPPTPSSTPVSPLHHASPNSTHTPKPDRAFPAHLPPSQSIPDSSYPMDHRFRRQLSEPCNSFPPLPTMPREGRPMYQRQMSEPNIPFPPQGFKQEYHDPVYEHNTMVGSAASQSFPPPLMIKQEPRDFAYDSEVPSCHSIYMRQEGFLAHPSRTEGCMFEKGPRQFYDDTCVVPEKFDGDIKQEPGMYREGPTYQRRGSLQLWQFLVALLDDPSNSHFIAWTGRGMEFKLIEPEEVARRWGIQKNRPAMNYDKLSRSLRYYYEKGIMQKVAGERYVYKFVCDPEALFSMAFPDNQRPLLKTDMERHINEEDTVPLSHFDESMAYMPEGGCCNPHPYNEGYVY

For TTCTTT, the binding signal in assay [1] is 1.19 fold enrichment (6-mer frequency, TF over GST control); in assay [2], 1.14 fold enrichment (6-mer frequency, TF over GST control); in assay [3] it was 1.7 fold enrichment (6-mer frequency, TF over GST control); in [4] it was 1.2 fold enrichment (6-mer frequency, TF over GST control); in [5], 1.28 fold enrichment (6-mer frequency, TF over GST control); in [6], 1.25 fold enrichment (6-mer frequency, TF over GST control). Also, the binding signal in assay [7] is 1.27 fold enrichment (6-mer frequency, TF over GST control); in assay [8], 1.28 fold enrichment (6-mer frequency, TF over GST control); in assay [9], 1.44 fold enrichment (6-mer frequency, TF over GST control); in assay [10], 1.29 fold enrichment (6-mer frequency, TF over GST control); in assay [11] it was 1.08 fold enrichment (6-mer frequency, TF over GST control); in assay [12], 1.27 fold enrichment (6-mer frequency, TF over GST control). The binding signal in assay [13] is 1.32 fold enrichment (6-mer frequency, TF over GST control); in assay [14], 1.08 fold enrichment (6-mer frequency, TF over GST control); in assay [15], 1.24 fold enrichment (6-mer frequency, TF over GST control); in [16], 1.13 fold enrichment (6-mer frequency, TF over GST control); in [17], 1.2 fold enrichment (6-mer frequency, TF over GST control); in [18], 1.14 fold enrichment (6-mer frequency, TF over GST control).
